Results: the supplement of paper PMC6763611

Test system: Plasmodium falciparum NF54
Experiment: growth inhibition relative to untreated control; higher = more inhibition
Details: 72 h
Method in brief: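 P. falciparum NF54 ring stages (1% hematocrit, 1% parasitemia, 100 μL/well in 96-well half-area dark plates) were exposed for 72 h at 37 °C to single 5 μM or 1 μM doses of Pathogen Box compounds. The medium was minimal RPMI or minimal RPMI plus chorismate end-products (2.2 μM folate, 7.3 μM pABA, 7.3 μM pHBA, 111 μM tyrosine, 90 μM phenylalanine, tryptophan). Growth inhibition was read by SYBR Green, normalised to untreated controls, with uninfected erythrocytes as background.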

[1] = 1 µM, MM + chorismate end-products (CM screening medium)
[2] = 5 µM, MM + chorismate end-products (CM screening medium)

| SMILES | growth inhibition [1] [%] | growth inhibition (1 µM, minimal medium (MM)) [%] | growth inhibition [2] [%] | growth inhibition (5 µM, minimal medium (MM)) [%] |
| --- | --- | --- | --- | --- |
| COC(=O)c1cccc2oc(-c3cccc(OC)c3NC(=O)c3cc(-c4ccccc4)on3)nc12 | < 0 | < 0 | < 0 | < 0 |
| COc1cc(CN2CCC3(C=Cc4ccccc43)CC2)cc2c1OCO2 | > 100 | < 0 | < 0 | 8.3 |
| COc1cc(-c2cc(-c3ccc(S(C)(=O)=O)cc3)cnc2N)ccc1O | > 100 | > 100 | 96.8 | 96 |
| COc1ccc(-c2onc(C(F)(F)F)c2-c2ccc(Cl)cc2)c(O)c1 | 94 | 94.8 | 98.9 | 97.5 |
| Cc1nn2c(O)c3c(nc2c1-c1ccc(F)cc1)CCCC3 | 11 | 13.4 | 36.7 | 24.6 |
| C[C@H](C(N)=O)N1CCCC[C@H]1c1ccc(OCc2cccc(F)c2)cc1 | 18.3 | 3.3 | < 0 | < 0 |
| CC(C)/N=c1\cc2n(-c3ccc(Cl)cc3)c3ccccc3nc-2cc1Nc1ccc(Cl)cc1 | 91.5 | 89.1 | 90 | 94.1 |
| CN1CCN(S(=O)(=O)c2ccc(-c3ccc4c(Nc5ncc(Cl)cn5)ccnc4c3)cc2)CC1 | 96.5 | 96.3 | 99 | 88.6 |
| C[C@@H]1[C@H](O)[C@@H](C)/C=C/C=C/C=C/C=C/C=C/C=C/C=C/[C@H](O[C@@H]2O[C@H](C)[C@@H](O)[C@H](N)[C@@H]2O)C[C@@H]2O[C@](O)(C[C@@H](O)C[C@@H](O)[C@H](O)CC[C@@H](O)C[C@@H](O)CC(=O)O[C@H]1C)C[C@H](O)[C@H]2C(=O)O | 86.2 | 89.8 | > 100 | 97.9 |
| O=C(c1ccc(F)cc1)N(CCNc1ccccc1)c1ccccc1 | < 0 | < 0 | 58.9 | 4.16 |
| CC(=O)Nc1ccc(-c2noc(CC3CCCN(Cc4cccc(F)c4C)C3)n2)cc1 (stereo not given) | 25.8 | < 0 | 93.6 | 82 |
| Cc1cc(C(=O)Nc2ccc(-c3ccccc3)cc2)no1 | 96.4 | 91.1 | 84.6 | 94 |
| Cc1noc(C)c1COc1cccc(C(=O)N=c2[nH]cccc2C)c1 | < 0 | < 0 | < 0 | < 0 |
| COc1ccc(Cn2cnc3c(-c4ccco4)nc(Cl)nc32)cc1 | < 0 | 13.5 | 48.9 | 23.6 |
| COc1ccc2nc(C)cc(OCC(=O)NCc3ccccc3)c2c1 | 25.1 | 2.13 | 21.9 | 2.43 |
| CCCCOC(=O)Nc1cc2nc(C3CCCCC3)[nH]c2cc1N1CCCC1 | 11.2 | 15.4 | 85.8 | 5.52 |
| CCC(NC(=O)c1ccccc1NC(=O)c1ccc(C)cc1)C(=O)OC (stereo not given) | 97.3 | 96.2 | 97.1 | 91.3 |
| Cn1c(=O)c2c(S(C)(=O)=O)snc2n(C)c1=O | 23.6 | 5.49 | 37.3 | 23.5 |
| Cc1ccc(S(=O)(=O)Nc2ccc(CN3CCN(C(=O)c4cccc(C#N)c4)CC3)cc2)cc1 | 5.22 | 5.35 | 42.7 | < 0 |
| Nc1ncc(-c2ccc(C(F)(F)F)nc2)cc1-c1ccc(C(F)(F)F)nc1 | 66.1 | 56.4 | 54.4 | 53.9 |
| O=C(NC1CCN(c2ccnc3ccccc23)C1)c1cccc(C(F)(F)F)c1 (stereo not given) | 80.7 | > 100 | 96.9 | 66.7 |
| COc1ccc(Nc2ccccc2NC(=O)c2ccc(O)nc2)cc1 | 12.7 | < 0 | < 0 | < 0 |
| NCCC(O)C(=O)N[C@@H]1C[C@H](N)[C@@H](OC2O[C@H](CN)[C@@H](O)[C@H](O)[C@H]2O)[C@H](O)C1OC1O[C@H](CO)[C@@H](O)[C@H](N)[C@H]1O (stereo not given in full) | 46 | 17.2 | < 0 | < 0 |
| c1coc(CNc2nc(N3CCCCC3)nc3ccccc23)c1 | 68.6 | 35.7 | 67.2 | 67.2 |

| SMILES | growth inhibition [1] [%] | growth inhibition (1 µM, minimal medium (MM)) [%] | growth inhibition [2] [%] | growth inhibition (5 µM, minimal medium (MM)) [%] |
| --- | --- | --- | --- | --- |
| CCCn1nnc(NC(=O)COc2ccc(C3CCCCC3)cc2)n1 | 6.74 | < 0 | < 0 | < 0 |
| COc1cc(NC(C)CCCN)c2ncccc2c1 (stereo not given) | 51.1 | 54.5 | 64.3 | 38 |
| Cc1ccccc1CN1CCC(O)(c2ccc(Cl)c(C(F)(F)F)c2)CC1 | 51.6 | 30 | 82.6 | 76.2 |
| Cc1cnc(N2CCN[C@@H](Cc3ccccc3)C2)nc1Oc1ccc(-n2ccnc2)cc1 | 93.8 | 92.3 | 99.9 | 98.2 |
| N#Cc1ccc(-c2ccc(OCC(N)=O)cc2)cc1 | < 0 | 6.45 | < 0 | < 0 |
| COc1ccc(-c2cnc3ccc(N4CCCC4)nn23)cc1OC | 79.9 | 78 | 96.8 | 82.4 |
| CC(C)C(NC(=O)Cc1cccc2ccccc12)C(=O)Nc1cccc(C#N)c1 (stereo not given) | 89.9 | 86.3 | 79.3 | 91 |
| COc1cc2ncnc(NC3CCN(Cc4ccccc4)CC3)c2cc1OC | 98.1 | 95.5 | 99.3 | 92.2 |
| Nc1ncc(Br)cc1-c1nc2cc(Cl)cnc2[nH]1 | 61.7 | < 0 | 67.3 | 89.1 |
| CCOC(=O)c1c(NC(=O)c2c(F)c(F)c(F)c(F)c2F)sc(C(N)=O)c1C | 28.3 | < 0 | 14.8 | 13.1 |
| COc1cc(C(F)(F)F)nc2ccc(C)c(N)c12 | < 0 | 30.2 | < 0 | < 0 |
| CC[C@@H](CO)NCCN[C@@H](CC)CO | 12.3 | 28.8 | 0.997 | 3.8 |
| c1ccc(-c2[nH]c3ccccc3c2C(c2ccccn2)N2CCCC2)cc1 (stereo not given) | 3.66 | 5.9 | 43.6 | < 0 |
| c1ccc(Oc2ccc(-c3cc(N4CCNCC4)[nH]n3)cc2)cc1 | 32.1 | 29.2 | 40.3 | 34.4 |
| Nc1ccc2ncnc(Nc3ccc(OCc4cccc(F)c4)c(Cl)c3)c2c1 | 61.9 | 24.6 | 99.7 | 95.7 |
| CO[C@@H](C(=O)N1Cc2[nH]nc(NC(=O)c3ccc(N4CCN(C)CC4)cc3)c2C1)c1ccccc1 | 45.1 | 55.3 | 90 | 90.1 |
| CN1CCN(c2nccc3[nH]c(-c4cccc(F)c4)cc23)CC1 | < 0 | 58.4 | 99 | 90 |
| O=C(COc1cccc(F)c1)Nc1nc(-c2ccccn2)cs1 | < 0 | 2.24 | < 0 | < 0 |
| O=C(NC1=NCCS1)c1sc2cc(F)ccc2c1Cl | 25.1 | 4.51 | < 0 | < 0 |
| Nc1ncnc2[nH]nc(Cc3cccc4ccccc34)c12 | 12.3 | 22.2 | < 0 | < 0 |
| CCCCc1ccc(C(=O)Nc2nccc3ccccc23)nc1 | 6.6 | < 0 | 11.6 | 18.4 |
| FC(F)(F)c1ccc(N(c2cccnc2)C2CCN(c3ccc(C(F)(F)F)cn3)CC2)cc1 | 60.2 | 38.4 | 93.8 | 90.5 |
| Cc1cc(OCC(=O)NCc2ccccc2)c2cc(Br)ccc2n1 | 12.6 | 3.05 | 56.5 | < 0 |
| CC1CC1C(=O)NC1CCN(CC2(c3ccccc3)CCCCC2)CC1 (stereo not given) | 96.1 | 94.5 | 90.8 | 92 |

| SMILES | growth inhibition [1] [%] | growth inhibition (1 µM, minimal medium (MM)) [%] | growth inhibition [2] [%] | growth inhibition (5 µM, minimal medium (MM)) [%] |
| --- | --- | --- | --- | --- |
| CCc1nc2ccc(C(=O)NCc3ccc4c(c3)OCO4)cn2c1N(C)Cc1cccs1 | 21.4 | < 0 | < 0 | < 0 |
| Cc1cc(C)n2nc(C(=O)Nc3cc(C(F)(F)F)ccc3N3CCOCC3)nc2n1 | 82.6 | 77.1 | 75.9 | 68.5 |
| O=C(c1ccc(NCCO)cc1)C1C[C@H]1c1ccc(Cl)cc1 (stereo not given in full) | 71 | 98.1 | 91.8 | 89 |
| CC1=Nc2ccc(Cl)cc2C(O)(c2ccc(C)cc2)N1CCN1CCCCC1 (stereo not given) | 99.9 | > 100 | > 100 | 86.9 |
| Cc1ccc(-c2nc(CN(Cc3ccccn3)C(C)C)cs2)o1 | 47.7 | 20.3 | 81.7 | 49.2 |
| O=S(=O)(c1ccc(Cl)cc1)N1CCN(C(=S)NCc2ccco2)CC1 | 97.7 | 93.6 | 94.3 | 92.6 |
| NC(=O)c1cc(-c2ccsc2)ccc1OCCOc1ccccc1 | 18.1 | 9.01 | 4.73 | < 0 |
| c1ccc(Oc2ccc(-c3cc(N4CCOCC4)[nH]n3)cc2)cc1 | > 100 | < 0 | 7.27 | < 0 |
| c1ccc(Oc2ccc(-c3cncc(-c4ccc5[nH]ccc5c4)n3)cc2)cc1 | > 100 | < 0 | 86.5 | 91.5 |
| Cn1ncc2c(N3CCOCC3)nc(NCCc3c[nH]c4ccccc34)nc21 | 18.9 | 31.1 | 10.8 | < 0 |
| Cc1ccc(S(=O)(=O)n2cc(-c3ccnc(N)c3)c3cc(Br)cnc32)cc1 | 95.2 | > 100 | 97.8 | 95.2 |
| N#Cc1ccc(-c2cnc(N)c(-c3ccc(C(N)=O)cc3)n2)cc1 | 99.3 | > 100 | > 100 | 89.9 |
| COc1ccc(Cl)cc1NC(=O)CN(C)C(=O)c1cnn(-c2ccccc2)n1 | 98.1 | 95.6 | 85 | 98.3 |
| c1cncc(NCc2ccc(-c3cc4ccncc4cc3OC3CCNCC3)s2)c1 | 98.6 | 98 | > 100 | 84.2 |
| Clc1ccc(CN2CCN(C3=NCCN3)CC2)cc1Cl | < 0 | < 0 | 48.8 | 10 |
| CCCCc1ccc(NC(=O)Nc2ccc(O[C@H]3CCCC[C@@H]3N(C)c3ccccc3)c(F)c2)cc1 | 17.3 | < 0 | 98.1 | 85.4 |
| CCOc1ccc(-c2nc(CNCCc3ccc(F)cc3)cs2)cc1 | 2.22 | 38.5 | 28.1 | 27.2 |
| Cc1cc2nc(NC(=O)C(C)(C)C)nc(Cl)c2n1Cc1ccc(Cl)cc1 | 35.7 | 28.8 | < 0 | < 0 |
| COc1ccc(-c2nn(C(C)C)c3ncnc(N)c23)cc1OC | 86.7 | 81.7 | 97.3 | 90.9 |
| O=C(Nc1nnc(-c2ccc(Cl)cc2)o1)c1cccc(C(F)(F)F)c1 | 11.8 | 33 | 42.7 | < 0 |
| CC(C)(C(=O)Nc1ccc(F)cc1)n1cc(-c2ccccc2F)cn1 | 0.0824 | < 0 | 5 | 15.7 |
| CCc1nc2ccccc2n1CC(O)COc1cc(C)ccc1Cl (stereo not given) | 31.1 | 36.8 | 98.5 | 61 |
